Only a selection was taken, and hits are over-represented in it overall.
Pin1 inh: qHTS Assay to Find Inhibitors of Pin1; Potency, µM (titrated, usually from 115 µM), for inactives: top-dose activity, negative = inhibition, most hits filed as inhibitors; Peptidyl-prolyl cis-trans isomerase NIMA-interacting 1 (Homo sapiens), Q13526; Pin1 FP peptide displacement, HiFluor488, 10 min; actives 0.009% (n = 390,000); active means well fitted inhibition curve with a large enough effect in the polarisation, with a control signal flat, not every such curve was filed as active; inconclusive means small, poorly fitted or top-dose-only effect, or effect the other way, or a change in a side signal; inactive means no such curve, though single readings can be large or run the other way; the % refers to the polarisation; further: potency means the concentration at half of the fitted maximal effect
Target sequence (Q13526 whole entry, looked up): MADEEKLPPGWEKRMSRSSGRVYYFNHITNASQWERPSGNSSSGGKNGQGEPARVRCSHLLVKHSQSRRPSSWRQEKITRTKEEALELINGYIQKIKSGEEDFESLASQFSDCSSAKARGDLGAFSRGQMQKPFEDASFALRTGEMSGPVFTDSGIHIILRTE
Tb PFK block: qHTS Assay to Find Inhibitors of T. brucei phosphofructokinase; T. brucei PFK, ADP-Glo luminescence; Potency, µM (doses to about 57.5 µM), without a hit: at the top dose activity, negative = inhibition, usual class: inhibitors; actives 0.17% (n = 330,000); AID 485367, 2010;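 further: potency means the concentration at half of the fitted maximal effect; 0% = uninhibited 1x PFK enzyme wells and -100% = no-enzyme wells; nearly all actives have a fitted effect of over 60% in size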
Target sequence (O15648 whole entry, looked up): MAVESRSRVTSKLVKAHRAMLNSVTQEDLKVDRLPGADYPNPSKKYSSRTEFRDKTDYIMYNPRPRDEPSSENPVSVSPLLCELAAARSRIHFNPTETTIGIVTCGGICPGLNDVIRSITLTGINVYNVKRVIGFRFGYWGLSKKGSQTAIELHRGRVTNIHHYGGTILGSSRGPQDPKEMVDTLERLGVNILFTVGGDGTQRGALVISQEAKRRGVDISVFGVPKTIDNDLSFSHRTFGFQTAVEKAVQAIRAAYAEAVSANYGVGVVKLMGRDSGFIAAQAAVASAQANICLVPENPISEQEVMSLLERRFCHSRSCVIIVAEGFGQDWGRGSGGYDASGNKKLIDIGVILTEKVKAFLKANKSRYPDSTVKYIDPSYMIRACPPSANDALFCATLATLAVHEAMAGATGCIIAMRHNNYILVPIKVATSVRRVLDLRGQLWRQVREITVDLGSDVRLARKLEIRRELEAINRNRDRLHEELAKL
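Luminescent ADP detection (ADP-Glo, two-step: ATP depletion then ADP-to-ATP conversion for luciferase) reported PFK activity after 45 min room-temperature reaction of 1.25 nM enzyme with 0.5 mM F6P and 0.1 mM ATP at pH 8.0.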
PI4K2A inh: qHTS for small molecular inhibitors of PI4K2A | AID 1346378, 2018 | actives 0.13% (n = 420,000) | activity change, negative = inhibition, % at 76.9 µM | Phosphatidylinositol 4-kinase type 2-alpha (Homo sapiens), Q9BTU6 | purified PI4K2A, ADP-Glo luminescence, 1 h; stronger effect = lower value; in the data active means activity change below about -50%; inconclusive means mostly about -30% to -49%;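 further: -100% = wells without enzyme as full effect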
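Compounds are screened against recombinant PI4K2A using PI as substrate and ATP, the latter dispensed at 300 microM. Reactions run one hour at ambient temperature before ADP-Glo detection; full inhibition defined by wells lacking enzyme.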
PGK inhibitor: qHTS Assay to Find Inhibitors of Phosphoglycerate Kinase. Phosphoglycerate kinase, glycosomal (Trypanosoma brucei brucei), P07378. PGK/GAPDH coupled, Kinase-Glo luminescence, 60 min. Potency, µM (titrated, usually from 57.5 µM), inactives show top-dose activity change, negative = inhibition, hits mostly inhibitors. actives 0.043% (n = 380,000); further: potency means the concentration at half of the fitted maximal effect; nearly all actives have a fitted effect of over 60% in size
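Recombinant glycosomal PGK reaction used 1,3-bisphosphoglycerate generated in-well by GAPDH (100nM final) in 100mM TEA pH 7.6, 5mM MgCl2, 0.01% Tween-20. After 60 minutes at room temperature, ATP was read by Kinase-Glo Plus luminescence end-point.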
PI5P4Ka inh: qHTS for Inhibitors of phosphatidylinositol 5-phosphate 4-kinase (PI5P4K); Phosphatidylinositol 5-phosphate 4-kinase type-2 alpha (Homo sapiens), P48426; PI5P4Kalpha enzyme, ADP-Glo luminescence, 60 min; stronger effect = lower value; max response, %; actives 1.2% (n = 330,000); AID 652105, 2013; active means max response of -50% or lower; inconclusive means between -30% and -50%; inactive means -30% or higher; further: value at the top dose of about 77 µM
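Enzyme plus substrate dispensed, test compounds pinned in, then ATP (5 microM final) added. After 60 min at RT, ADP-Glo reagent 1 for 45 min and reagent 2 for 30 min preceded luminescence imaging.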
Active calls of the source: *; i = inactive; ? = inconclusive; nt = not tested or not shown; ! = not confirmed by another sample; [ ] = dose if it differs, or a comment. Unless noted, the call rests on the fitted dose curve; in most records, active means well fitted curve in the direction sought with a large enough effect; inconclusive means small, poorly fitted or top-dose-only effect, or another doubt; inactive means no such curve, though single readings can be large; an effect the other way counts as inactive or inconclusive. Unless noted, on the % scale 0 is the no-effect control and ±100 the full control effect.

SMILES	Pin1 inh	Tb PFK block	PI4K2A inh	PGK inhibitor	PI5P4Ka inh
COc1ccc(C(=O)Nc2ccc(-c3n[nH]c(=S)o3)cc2)cc1OC	-3%	17%	-4	nt	-53*
O=C(O)c1ccc(/C=N/NC(=O)c2cc(-c3ccc4c5c(cccc35)CC4)n[nH]2)cc1	?	2%	-1	?	-73*
CCC(=O)Oc1ccc(-c2nc(-c3cccnc3)no2)cc1	1%	-10%	-55*	?	nt
CC(C)(C)N1C(=O)Cc2c1nc(N)c1c(N)nc(N3CCCCC3CO)c(C#N)c21 (stereo unspecified)	14%	21%	?	-1%	-58*
Cc1ccc(CNCc2cccnc2)cc1	-1%	-3%	5	4%	0
CCc1cc2c(=O)c(-c3nc4ccccc4n3C)c(COCC(=O)O)oc2cc1O	?	1%	-2	nt	nt
CCOC(=O)[C@]12CCC=C1N(Cc1ccc3c(c1)OCO3)C(=O)[C@H](CC(=O)NCc1ccccc1)C2	nt	nt	-4	nt	4
CC(C)CCNC(=O)c1cc(-c2ccco2)nc2ccccc12	7%	-2%	8	8%	nt
Nc1ccc2nc(-c3ccc(N)c(Cl)c3)[nH]c2c1	?	?	-3	-5%	-63*
COC(=O)c1ccccc1S(=O)(=O)NC(=O)c1ccccc1	-4%	-1%	8	-7%	-1
Cc1ccccc1OCc1nnc(SC(C)C(=O)O)n1-c1ccccc1 (stereo unspecified)	nt	nt	-7	-4%	-54*
CCCCCCCCN1C(=O)[C@H](CC(=O)NCc2ccc(C)o2)C[C@@]2(C(=O)OC)CCCCC=C12	nt	nt	-10	nt	-65*
CCn1c(CSc2nc3ccccc3s2)nnc1SCC(=O)c1ccc(Cl)cc1	56%	-9%	-9	-6%	-51*
CS(=O)(=O)c1ccc2c(c1)sc1nc(=O)c(/C=C3/C=CC(=O)C(O)=C3)c(N)n12	?	-13%	-5	13µM*	-80*
CCn1c(CCC(N)=O)nnc1SCC(=O)c1cc(C)n(C2CC2)c1C	1%	-6%	-53*	i	-7
CC(C)C[C@H]1CN(CCCC[C@@H]2CNC(=O)C(=O)N2CCc2ccccc2)C(=O)C(=O)N1CCc1ccc(O)cc1	nt	nt	-5	nt	-4
Cn1c(=O)[nH]c(Nc2ccc(F)cc2)c([N+](=O)[O-])c1=O	73%	-3%	-7	-9%	-60*
COc1cccc(CN2C(=O)C3(SCC(=O)N3c3ccc(C(C)C)cc3)c3ccccc32)c1 (stereo unspecified)	4%	nt	0	-2%	nt
COc1ccccc1-c1nnc(SC/C(O)=C(\C#N)c2nc3ccccc3[nH]2)n1C1CCCCC1	8%	-9%	-2	i	?
CO/N=C\CC(=O)Nc1ccc(Cl)c(Cl)c1	4%	-28%	3	-9%	0
CCOc1cc(/C=C2\C(=O)NN(c3ccccc3)C2=O)cc([N+](=O)[O-])c1O	nt	?	-7	?	-57*
CCOc1ccc(CNC(=O)c2ccc3c(Cl)c4c(nc3c2)CCCC4)cc1	3%	nt	-2	0%	nt
O=C(O)c1cc(-c2ccco2)nc2ccc(Br)cc12	-4%	0%	-15	28µM*!	-87*!
CC1(C)CC(=O)C=C(Nc2cccc(F)c2)C1	-1%	0%	6	i	1
CC(=O)Nc1ccc2sn(-c3ccccc3)c(=O)c2c1	nt	nt	-10	-6%	-82*
SMILES	Pin1 inh	Tb PFK block	PI4K2A inh	PGK inhibitor	PI5P4Ka inh
Cc1cc(N=Nc2c(O)c3ccccc3[nH]c2=O)ccc1N=Nc1ccc(C(=O)N(C)C)cc1	-7%	-7%	0	i	-20
CCOC(=O)C1Nc2ccc(Br)cc2C2C=CCC12 (stereo unspecified)	-23%	-3%	6	-8%	?
CCOc1ccccc1-c1c2cc(O)c(=O)cc-2oc2cc(O)c(O)cc12	?	?	-25	?	-55*
CC(=O)N1CCc2c(sc(NC(=O)CN3C(=O)CCC3=O)c2C(N)=O)C1	-27%	1%	-6	-5%	-76*
CN1C(=O)/C(=C/c2ccc(O)c([N+](=O)[O-])c2)NC1=S	-1%	-6%	-5	-16%	-56*
Cn1c(=O)c(/C=C/c2ccccc2)nc2ccccc21	10%	3%	1	-2%	-2
Cc1cc(/C=C2\SC(=S)NC2=O)cc(C)c1O	74%	1%	0	-15%	-76*
O=C(NCCCN1CCCC1=O)c1ccccc1OCc1ccc(Cl)cc1Cl	-1%	-18%	-3	-5%	7
CCOC(=O)COc1ccc(/C=C2/C(=O)NN(c3ccc(F)cc3)C2=O)cc1OC	?	-2%	-3	-2%	0
Cc1ccc(N=Cc2cc3c(cc2[N+](=O)[O-])OCO3)cc1[N+](=O)[O-]	?	nt	-10	4%	-65*
COc1cc(-c2nnc(SCC(=O)NCc3ccccc3Cl)o2)cc(OC)c1OC	0%	nt	-2	-6%	nt
CS(=O)(=O)c1ncc(Cl)c(C(=O)Nc2c(C(=O)Nc3ccccc3)oc3ccccc23)n1	-3%	nt	3	-5%	nt
CCOC(=O)C1(Cc2cccc(F)c2)CCN(C(=O)C2CCCO2)CC1 (stereo unspecified)	-5%	2%	1	-3%	3
Cc1cccc(C2=NN(c3ccccc3)[C@H](CO)[C@H]2c2ccccc2)c1	?	-2%	9	9%	12
O=C(c1ccc2c(c1)OCO2)N(Cc1cccs1)C1(C(=O)NC2CCCCC2)CCCCC1	-3%	0%	-9	-4%	10
Cc1cc(/C=C2\SC(=S)NC2=O)c(C)n1C	?	2%[0.46 µM]	-18	-5%	nt
Cc1cc(C(=O)COC(=O)c2ccncc2)c(C)n1Cc1ccco1	0%	3%	-5	-6%	1
Nc1nc(=S)c2ncn([C@@H]3O[C@H](CO)[C@@H](O)[C@H]3O)c2[nH]1	-5%	-20%	-7	-4%	-77*
Cc1c(C(c2cc3c(cc2Br)OCO3)c2c(C)n(C)n(-c3ccccc3)c2=O)c(=O)n(-c2ccccc2)n1C	-6%	0%	5	-8%	-5
Cc1cc(C)nc(SCC(=O)NN=C2CCCC2)n1	1%	0%	-5	i	-50*
COc1cccc(-n2c(C)n[nH]c2=O)c1	-6%	-2%	-2	i	0
Cc1csc(N/N=C/c2ccc(O)c([N+](=O)[O-])c2)n1	?	?	-13	-1%	-75*
N#Cc1c(N)oc(-c2ccco2)c1-c1ccco1	?	1%	-13	-12%	?
CCOc1cc(-c2c(C#N)c(=O)[nH]c3c2c(C)nn3-c2ccc(F)cc2)ccc1O	-2%	5%	5	-12%	-56*
